Test results as given in ChEMBL document CHEMBL3988442, “University of Dundee, Small-Polar-MMV Screening Library” (2021).
For some of these results: Entries with a potency or affinity are not part of this list.

Key:
[1] = molecular target: Protein translocase subunit SecA (Escherichia coli (strain K12)) (UniProt P10408); experiment: Assay to Identify E. coli SecA ATPase Inhibitors; format: functional; parameters: scale not given: direction of the effect not stated beside the values; conditions: 30 µM
Chain of Protein translocase subunit SecA (Escherichia coli (strain K12)) (P10408 whole entry): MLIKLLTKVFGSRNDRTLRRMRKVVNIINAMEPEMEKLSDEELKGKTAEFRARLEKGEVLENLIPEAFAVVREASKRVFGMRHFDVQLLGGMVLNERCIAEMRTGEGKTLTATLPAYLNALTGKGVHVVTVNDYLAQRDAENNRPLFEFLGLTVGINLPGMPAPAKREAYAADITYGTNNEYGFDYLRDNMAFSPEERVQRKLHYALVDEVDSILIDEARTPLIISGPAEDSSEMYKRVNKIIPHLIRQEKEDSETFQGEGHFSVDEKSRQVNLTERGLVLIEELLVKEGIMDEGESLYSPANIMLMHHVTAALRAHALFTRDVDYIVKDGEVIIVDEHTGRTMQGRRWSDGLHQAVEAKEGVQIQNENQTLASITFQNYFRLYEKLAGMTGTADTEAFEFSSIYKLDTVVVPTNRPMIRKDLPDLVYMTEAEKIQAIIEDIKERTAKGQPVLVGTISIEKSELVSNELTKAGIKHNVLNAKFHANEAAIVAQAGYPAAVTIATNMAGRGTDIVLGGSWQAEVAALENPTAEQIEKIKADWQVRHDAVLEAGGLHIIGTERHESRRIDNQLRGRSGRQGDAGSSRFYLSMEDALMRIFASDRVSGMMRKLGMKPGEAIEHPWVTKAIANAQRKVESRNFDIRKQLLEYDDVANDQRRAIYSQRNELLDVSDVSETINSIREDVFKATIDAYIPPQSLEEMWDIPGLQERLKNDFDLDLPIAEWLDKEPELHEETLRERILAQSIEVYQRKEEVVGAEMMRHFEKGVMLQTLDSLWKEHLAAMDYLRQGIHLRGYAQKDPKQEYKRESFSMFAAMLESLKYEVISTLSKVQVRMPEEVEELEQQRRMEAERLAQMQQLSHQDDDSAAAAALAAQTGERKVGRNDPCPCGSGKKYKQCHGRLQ

[2] = molecular target: T1, Ubiquitin-activating enzyme e1, putative (Leishmania donovani (strain BPK282A1)) (UniProt E9BSI1); experiment: Leishmania donovani Ubiquitin Activating Enzyme (LdE1); format: functional; parameters: scale not given: direction of the effect not stated beside the values; conditions: 30 µM
T1 sequence (whole entry): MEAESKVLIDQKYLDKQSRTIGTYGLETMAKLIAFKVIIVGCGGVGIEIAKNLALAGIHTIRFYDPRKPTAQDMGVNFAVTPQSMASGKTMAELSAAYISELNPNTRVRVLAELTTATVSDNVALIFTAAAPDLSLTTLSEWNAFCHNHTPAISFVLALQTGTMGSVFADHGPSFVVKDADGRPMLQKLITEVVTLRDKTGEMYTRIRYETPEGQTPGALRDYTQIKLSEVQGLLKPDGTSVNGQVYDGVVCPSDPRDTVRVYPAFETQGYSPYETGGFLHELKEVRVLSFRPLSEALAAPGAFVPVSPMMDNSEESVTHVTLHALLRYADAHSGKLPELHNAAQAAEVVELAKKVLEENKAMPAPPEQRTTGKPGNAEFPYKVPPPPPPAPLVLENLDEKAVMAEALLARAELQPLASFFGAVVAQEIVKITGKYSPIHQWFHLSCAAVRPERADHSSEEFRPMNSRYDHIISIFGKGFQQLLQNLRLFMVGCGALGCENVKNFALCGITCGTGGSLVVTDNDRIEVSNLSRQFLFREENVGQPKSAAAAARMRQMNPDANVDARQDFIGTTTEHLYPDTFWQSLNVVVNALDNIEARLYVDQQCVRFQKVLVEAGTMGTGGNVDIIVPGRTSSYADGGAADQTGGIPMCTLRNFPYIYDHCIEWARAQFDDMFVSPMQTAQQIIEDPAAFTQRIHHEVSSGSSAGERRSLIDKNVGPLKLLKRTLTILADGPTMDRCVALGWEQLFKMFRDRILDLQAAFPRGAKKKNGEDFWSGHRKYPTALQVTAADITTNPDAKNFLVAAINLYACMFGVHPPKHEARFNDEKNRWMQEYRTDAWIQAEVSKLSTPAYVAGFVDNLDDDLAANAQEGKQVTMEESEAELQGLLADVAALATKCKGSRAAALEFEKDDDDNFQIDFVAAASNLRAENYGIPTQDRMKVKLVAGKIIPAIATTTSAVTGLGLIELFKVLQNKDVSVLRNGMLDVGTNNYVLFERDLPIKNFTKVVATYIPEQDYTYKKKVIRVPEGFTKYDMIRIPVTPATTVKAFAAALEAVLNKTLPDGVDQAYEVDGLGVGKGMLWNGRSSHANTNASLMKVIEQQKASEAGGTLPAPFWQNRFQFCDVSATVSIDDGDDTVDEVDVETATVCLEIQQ

[3] = molecular target: T2, Aspartate--tRNA(Asp/Asn) ligase (Mycobacterium tuberculosis (strain ATCC 25618 / H37Rv)) (UniProt P9WFW3); experiment: Assay for Asp RNA synthetase-1 from Mycobacterium tuberculosis; format: functional; parameters: scale not given: direction of the effect not stated beside the values; conditions: 30 µM; further: in the data most compounds retested in dose-response had high values
T2 sequence (whole entry): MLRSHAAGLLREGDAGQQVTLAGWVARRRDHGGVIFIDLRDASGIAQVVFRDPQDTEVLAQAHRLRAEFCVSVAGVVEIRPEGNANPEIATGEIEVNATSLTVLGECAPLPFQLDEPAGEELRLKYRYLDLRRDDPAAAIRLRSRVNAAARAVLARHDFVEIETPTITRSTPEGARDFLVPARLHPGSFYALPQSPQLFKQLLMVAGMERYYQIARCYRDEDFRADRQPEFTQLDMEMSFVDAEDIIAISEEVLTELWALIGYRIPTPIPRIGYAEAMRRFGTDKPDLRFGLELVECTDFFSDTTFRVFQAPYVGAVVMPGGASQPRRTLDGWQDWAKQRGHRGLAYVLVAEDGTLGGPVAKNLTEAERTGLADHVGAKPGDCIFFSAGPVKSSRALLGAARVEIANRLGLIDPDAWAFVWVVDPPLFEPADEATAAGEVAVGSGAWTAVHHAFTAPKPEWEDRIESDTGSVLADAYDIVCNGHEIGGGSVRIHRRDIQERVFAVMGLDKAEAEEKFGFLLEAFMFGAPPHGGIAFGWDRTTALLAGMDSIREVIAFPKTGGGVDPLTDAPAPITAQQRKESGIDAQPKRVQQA

[4] = molecular target: AMP-activated protein kinase, AMPK (Homo sapiens) (UniProt P54646+O43741+P54619+Q9UGJ0+Q9Y478+Q13131+Q9UGI9); experiment: AMP-dependent Kinase enzyme assay. An in vitro enzyme assay that detects ADP turnover that is directly proportional to AMPK activity. This uses naive AMPK that is activated during the assay with MK-8722; format: functional; parameters: scale not given: direction of the effect not stated beside the values; conditions: 30 µM
[5] = molecular target: Sialic acid-binding Ig-like lectin 9 (Homo sapiens) (UniProt Q9Y336); experiment: Hs-Siglec9 ALPHAscreen SOP 20170721; parameters: scale not given: direction of the effect not stated beside the values; conditions: 10 µM
Chain of Sialic acid-binding Ig-like lectin 9 (Homo sapiens) (Q9Y336 whole entry): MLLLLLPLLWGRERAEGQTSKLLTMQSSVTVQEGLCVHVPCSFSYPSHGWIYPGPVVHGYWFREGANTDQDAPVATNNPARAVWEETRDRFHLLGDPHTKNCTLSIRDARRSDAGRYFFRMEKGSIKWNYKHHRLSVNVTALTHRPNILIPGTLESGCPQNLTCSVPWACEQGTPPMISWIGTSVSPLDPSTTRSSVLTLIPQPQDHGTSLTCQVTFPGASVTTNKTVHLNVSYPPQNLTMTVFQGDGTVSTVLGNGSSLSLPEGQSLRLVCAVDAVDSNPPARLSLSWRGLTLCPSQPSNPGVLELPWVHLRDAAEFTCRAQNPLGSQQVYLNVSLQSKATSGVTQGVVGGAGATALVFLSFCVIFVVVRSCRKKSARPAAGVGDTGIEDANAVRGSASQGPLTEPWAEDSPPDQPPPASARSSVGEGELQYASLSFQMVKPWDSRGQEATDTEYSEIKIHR

Trypanosoma cruzi = experiment: Trypanosoma cruzi phosphomannomutase and mannose-1-phosphate guanylyltransferase assay; format: functional; parameters: scale not given: direction of the effect not stated beside the values; conditions: 10 µM
[6] = molecular target: T3, Arginase-2, mitochondrial (Homo sapiens) (UniProt P78540); experiment: in vitro enzyme assay to detect the production of urea directly proportional to the activity of Arginase II; format: functional; parameters: scale not given: in the data most compounds retested in dose-response had high values; conditions: 33.3 µM
T3 sequence (whole entry): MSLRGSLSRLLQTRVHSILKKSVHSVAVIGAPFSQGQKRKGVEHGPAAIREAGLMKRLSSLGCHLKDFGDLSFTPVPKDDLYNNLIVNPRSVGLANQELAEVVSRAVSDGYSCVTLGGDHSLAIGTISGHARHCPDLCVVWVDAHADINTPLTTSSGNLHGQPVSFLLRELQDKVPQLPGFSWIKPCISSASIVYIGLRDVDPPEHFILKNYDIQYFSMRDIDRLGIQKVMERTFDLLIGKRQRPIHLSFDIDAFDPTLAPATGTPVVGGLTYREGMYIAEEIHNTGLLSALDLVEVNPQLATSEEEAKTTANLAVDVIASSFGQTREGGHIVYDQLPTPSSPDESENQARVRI

[7] = molecular target: T4, Proteasome subunit beta (Trypanosoma cruzi) (UniProt O96673); experiment: Trypanosoma cruzi proteasome chymotrypsin-like activity (TcProtChymo) assay.; format: functional; parameters: scale not given: in the data most compounds retested in dose-response had high values; conditions: 9.37 µM
T4 sequence (whole entry): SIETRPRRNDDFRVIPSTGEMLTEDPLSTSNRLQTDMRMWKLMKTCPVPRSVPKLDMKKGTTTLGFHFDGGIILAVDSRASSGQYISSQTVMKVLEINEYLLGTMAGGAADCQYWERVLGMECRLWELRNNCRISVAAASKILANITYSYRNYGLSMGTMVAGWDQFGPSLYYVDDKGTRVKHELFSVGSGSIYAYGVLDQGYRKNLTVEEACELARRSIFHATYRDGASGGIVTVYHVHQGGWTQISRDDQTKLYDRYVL

Homo sapiens = species on record: Homo sapiens; experiment: To identify inhibition of the IFN signalling (Jak-Stat) pathway via expression of an eGFP reporter gene under the control of an IFN-stimulated response element (ISRE) containing MxA promoter.; format: functional; parameters: scale not given: direction of the effect not stated beside the values; conditions: 30 µM
[8] = molecular target: Shiga toxin 2 (Escherichia coli O157:H7) (UniProt P09385+P09386); experiment: E. coli 0.157:H7 Shiga Toxin SOP - stx2 screening assay; format: functional; parameters: scale not given: direction of the effect not stated beside the values; conditions: 30 µM
[9] = molecular target: T5, Tyrosyl-tRNA synthetase, putative (Trypanosoma cruzi (strain CL Brener)) (UniProt Q4DSP6); experiment: Trypanosoma cruzi tyrosyl tRNA synthetase (TcYRS) _High Tyrosine SOP; format: functional; parameters: scale not given: in the data most compounds retested in dose-response had high values; conditions: 30 µM
T5 sequence (whole entry): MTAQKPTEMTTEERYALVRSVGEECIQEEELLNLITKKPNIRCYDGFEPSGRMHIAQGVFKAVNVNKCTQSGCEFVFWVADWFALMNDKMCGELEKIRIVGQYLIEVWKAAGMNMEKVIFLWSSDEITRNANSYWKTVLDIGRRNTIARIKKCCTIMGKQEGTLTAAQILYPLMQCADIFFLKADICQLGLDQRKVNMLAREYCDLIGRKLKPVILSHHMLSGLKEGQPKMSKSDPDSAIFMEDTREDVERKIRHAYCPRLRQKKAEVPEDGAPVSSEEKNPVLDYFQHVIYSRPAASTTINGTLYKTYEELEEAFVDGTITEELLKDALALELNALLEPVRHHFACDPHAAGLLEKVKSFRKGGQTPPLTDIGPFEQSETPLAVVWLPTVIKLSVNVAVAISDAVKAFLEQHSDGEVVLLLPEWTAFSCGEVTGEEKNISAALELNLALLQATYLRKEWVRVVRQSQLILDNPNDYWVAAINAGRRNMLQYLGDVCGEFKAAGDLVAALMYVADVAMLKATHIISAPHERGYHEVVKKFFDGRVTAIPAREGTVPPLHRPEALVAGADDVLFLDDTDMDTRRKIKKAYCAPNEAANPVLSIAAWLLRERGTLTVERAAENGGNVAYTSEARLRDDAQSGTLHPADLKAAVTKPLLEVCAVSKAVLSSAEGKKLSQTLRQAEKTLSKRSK

[10] = molecular target: T5, Tyrosyl-tRNA synthetase, putative (Trypanosoma cruzi (strain CL Brener)); experiment: Trypanosoma cruzi tyrosyl tRNA synthetase (TcYRS) SOP; format: functional; parameters: scale not given: direction of the effect not stated beside the values; conditions: 30 µM
[11] = molecular target: Chromo domain-containing protein 1 (Saccharomyces cerevisiae (strain ATCC 204508 / S288c) (Baker's yeast)) (UniProt P32657); experiment: ScCHD-1 Enzyme Inhibition Assay; format: functional; parameters: scale not given: in the data most compounds retested in dose-response had high values; conditions: 30 µM
Chain of Chromo domain-containing protein 1 (Saccharomyces cerevisiae (strain ATCC 204508 / S288c) (Baker's yeast)) (P32657 whole entry, the tested form may be a part): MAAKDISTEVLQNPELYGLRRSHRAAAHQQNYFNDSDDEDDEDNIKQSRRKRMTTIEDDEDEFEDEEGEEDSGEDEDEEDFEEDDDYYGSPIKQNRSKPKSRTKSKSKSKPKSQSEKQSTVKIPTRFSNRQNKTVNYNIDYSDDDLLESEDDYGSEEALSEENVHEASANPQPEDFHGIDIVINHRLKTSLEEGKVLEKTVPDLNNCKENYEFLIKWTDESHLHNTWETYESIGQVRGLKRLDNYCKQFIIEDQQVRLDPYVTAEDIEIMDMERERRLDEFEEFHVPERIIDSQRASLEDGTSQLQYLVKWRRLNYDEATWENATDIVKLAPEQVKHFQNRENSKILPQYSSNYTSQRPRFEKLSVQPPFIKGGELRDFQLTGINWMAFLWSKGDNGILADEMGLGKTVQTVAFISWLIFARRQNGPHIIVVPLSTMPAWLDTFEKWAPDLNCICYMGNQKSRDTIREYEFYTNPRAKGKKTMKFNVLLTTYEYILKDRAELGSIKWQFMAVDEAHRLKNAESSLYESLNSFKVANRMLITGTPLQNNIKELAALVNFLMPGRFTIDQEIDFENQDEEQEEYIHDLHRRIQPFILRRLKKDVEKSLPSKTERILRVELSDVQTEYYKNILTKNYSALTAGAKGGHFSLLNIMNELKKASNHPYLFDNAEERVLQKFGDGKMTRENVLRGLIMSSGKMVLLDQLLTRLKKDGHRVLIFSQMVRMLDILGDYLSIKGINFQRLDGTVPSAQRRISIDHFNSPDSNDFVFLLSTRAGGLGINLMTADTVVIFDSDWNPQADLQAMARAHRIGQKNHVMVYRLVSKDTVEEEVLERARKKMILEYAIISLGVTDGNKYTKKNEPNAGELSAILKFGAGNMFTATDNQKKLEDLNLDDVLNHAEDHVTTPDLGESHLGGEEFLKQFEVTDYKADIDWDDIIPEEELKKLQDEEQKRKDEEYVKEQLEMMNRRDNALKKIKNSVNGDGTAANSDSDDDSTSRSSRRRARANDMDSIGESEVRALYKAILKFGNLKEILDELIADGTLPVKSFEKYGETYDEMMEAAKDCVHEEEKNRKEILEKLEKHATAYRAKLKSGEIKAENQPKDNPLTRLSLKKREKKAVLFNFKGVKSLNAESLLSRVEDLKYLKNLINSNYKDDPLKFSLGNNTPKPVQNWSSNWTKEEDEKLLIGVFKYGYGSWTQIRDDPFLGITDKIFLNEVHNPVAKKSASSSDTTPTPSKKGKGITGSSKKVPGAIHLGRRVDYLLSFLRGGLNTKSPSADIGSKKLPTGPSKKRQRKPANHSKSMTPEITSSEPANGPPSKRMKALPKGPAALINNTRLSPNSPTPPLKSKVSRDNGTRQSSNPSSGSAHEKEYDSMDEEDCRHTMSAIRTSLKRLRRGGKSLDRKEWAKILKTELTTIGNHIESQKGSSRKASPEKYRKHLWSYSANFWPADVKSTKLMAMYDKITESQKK

[12] = molecular target: T6, Methionyl-tRNA synthetase, putative (Leishmania donovani (strain BPK282A1)) (UniProt E9BF75); experiment: Leishmania donovani Methionine tRNA synthetase (LdMetRS):v7. Dose response assay; format: functional; parameters: conc 80 nM, time 150 minutes
T6 sequence (whole entry): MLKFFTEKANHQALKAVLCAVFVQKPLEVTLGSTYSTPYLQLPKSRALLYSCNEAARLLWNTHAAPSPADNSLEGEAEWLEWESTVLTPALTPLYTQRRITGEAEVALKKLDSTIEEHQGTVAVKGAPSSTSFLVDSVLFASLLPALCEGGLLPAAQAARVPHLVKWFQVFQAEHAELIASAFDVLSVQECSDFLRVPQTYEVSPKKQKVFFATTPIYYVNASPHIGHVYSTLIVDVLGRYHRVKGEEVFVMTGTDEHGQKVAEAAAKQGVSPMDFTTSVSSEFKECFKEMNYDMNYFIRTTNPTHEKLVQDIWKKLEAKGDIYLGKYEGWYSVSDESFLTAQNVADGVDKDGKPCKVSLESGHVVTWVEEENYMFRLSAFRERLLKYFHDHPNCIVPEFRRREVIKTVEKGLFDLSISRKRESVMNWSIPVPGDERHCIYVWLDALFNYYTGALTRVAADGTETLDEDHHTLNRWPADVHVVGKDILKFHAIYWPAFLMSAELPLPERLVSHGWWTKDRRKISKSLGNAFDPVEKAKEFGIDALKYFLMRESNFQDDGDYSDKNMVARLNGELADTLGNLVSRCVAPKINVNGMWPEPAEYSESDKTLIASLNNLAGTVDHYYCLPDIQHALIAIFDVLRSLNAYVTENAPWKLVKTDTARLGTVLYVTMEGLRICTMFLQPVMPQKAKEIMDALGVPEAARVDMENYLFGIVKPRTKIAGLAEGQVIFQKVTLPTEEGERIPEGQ

C[C@H]1C[C@@H]2CCN(Cc3ccccn3)C[C@H]2O1
Percent Effect [1]: -1.13% | Percent Effect [2]: 0% | Percent Effect [3]: -1.48% | Percent Effect [4]: 92% | Percent Effect [5]: -0.495% | Percent Effect (Trypanosoma cruzi): 1.27% | Percent Effect [6]: 1.59% | Percent Effect [7]: 10.5% | Percent Effect (Homo sapiens): 7.67% | Percent Effect [8]: -4.58% | Percent Effect [9]: -2.16% | Percent Effect [10]: -5.13% | Percent Effect [11]: -8.15%

OCCN1CCC(F)(F)C2(CCN(c3cccnc3)C2)C1 (stereo unspecified)
PXC50 ([12]; MAX_EFFECT 6.355140187): < 4 | PXC50 ([12]; MAX_EFFECT 7.256235828): < 4

Clc1cc(CN2CCCN3CCCC3C2)c2ncccc2c1 (stereo unspecified)
PXC50 ([12]; BOTTOM 3.20477061, HILLSLOPE 1.084567425, MAX_EFFECT 62.37623762, TOP 100.0): 4.18 | PXC50 ([12]; BOTTOM 6.472550683, HILLSLOPE 0.834102773, MAX_EFFECT 67.39130435, TOP 100.0): 4.08 | PXC50 ([12]; BOTTOM 6.940148658, HILLSLOPE 1.034617946, MAX_EFFECT 59.85663082, TOP 100.0): 4.1

O=C(COc1ccccc1)N1C[C@@H](O)[C@H](N2CCCC2)C1
Percent Effect [1]: 0.635% | Percent Effect [2]: 9.46% | Percent Effect [3]: -7.13% | Percent Effect [4]: 3.56% | Percent Effect [5]: -3.46% | Percent Effect (Trypanosoma cruzi): 3.36% | Percent Effect [6]: -6.26% | Percent Effect [7]: 10.8% | Percent Effect (Homo sapiens): 1.48% | Percent Effect [8]: -14.2% | Percent Effect [9]: -1.07% | Percent Effect [10]: 3.9% | Percent Effect [11]: -22%
